Assay outcomes: PubChem, Buhrlage Lab, Dana-Farber Cancer Institute and Novartis Institutes for BioMedical Research (Cambridge, Mass)
USP8 inh – inhibitors of human USP8 deubiquitinase | Ubiquitin carboxyl-terminal hydrolase 8 (Homo sapiens), P40818 | 47,000 compounds, 4.2% hits | inhibition, % at 20 µM | purified USP8, Ub-rhodamine cleavage fluorescence, 30 min
Target sequence (P40818 whole entry, looked up): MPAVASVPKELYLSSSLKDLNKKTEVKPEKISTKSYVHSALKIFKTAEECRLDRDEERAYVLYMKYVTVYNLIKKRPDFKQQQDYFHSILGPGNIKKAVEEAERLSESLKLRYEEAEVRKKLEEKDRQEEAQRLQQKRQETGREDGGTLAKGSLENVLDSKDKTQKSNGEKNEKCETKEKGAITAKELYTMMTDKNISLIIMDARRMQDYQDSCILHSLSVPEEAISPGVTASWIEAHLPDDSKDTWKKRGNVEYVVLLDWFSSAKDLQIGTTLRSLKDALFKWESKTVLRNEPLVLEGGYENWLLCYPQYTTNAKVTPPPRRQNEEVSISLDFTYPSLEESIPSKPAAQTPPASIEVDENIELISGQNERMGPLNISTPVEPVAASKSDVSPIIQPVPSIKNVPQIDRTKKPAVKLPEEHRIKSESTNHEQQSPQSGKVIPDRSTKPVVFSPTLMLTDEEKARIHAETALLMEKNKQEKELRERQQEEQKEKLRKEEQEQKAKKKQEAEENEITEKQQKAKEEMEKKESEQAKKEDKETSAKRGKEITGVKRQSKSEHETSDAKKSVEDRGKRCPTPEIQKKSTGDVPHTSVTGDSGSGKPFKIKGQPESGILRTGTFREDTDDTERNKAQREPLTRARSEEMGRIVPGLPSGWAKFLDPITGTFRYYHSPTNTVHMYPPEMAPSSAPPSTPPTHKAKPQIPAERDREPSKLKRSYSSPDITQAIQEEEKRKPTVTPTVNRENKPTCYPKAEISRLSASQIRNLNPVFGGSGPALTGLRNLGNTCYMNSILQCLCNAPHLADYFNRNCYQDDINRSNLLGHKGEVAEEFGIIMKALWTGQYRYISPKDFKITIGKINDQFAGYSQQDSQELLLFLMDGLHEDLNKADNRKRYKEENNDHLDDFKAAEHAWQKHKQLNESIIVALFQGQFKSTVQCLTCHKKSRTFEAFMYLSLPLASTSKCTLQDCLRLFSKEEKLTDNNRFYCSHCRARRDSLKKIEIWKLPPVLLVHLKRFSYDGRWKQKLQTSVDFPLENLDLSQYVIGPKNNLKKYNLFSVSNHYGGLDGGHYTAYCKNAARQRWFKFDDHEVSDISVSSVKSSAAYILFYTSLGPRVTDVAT
OTUD3 block – inhibitors of human OTUD3 deubiquitinase | OTU domain-containing protein 3 (Homo sapiens), Q5T2D3 | purified OTUD3, Ub-rhodamine fluorescence, 2 h | inhibition, % at 25 µM | 47,000 compounds, 0.7% hits
USP28 inh – inhibitors of human USP28 deubiquitinase. AID 1645857, 2021. 47,000 compounds, 3% hits. purified USP28, Ub-rhodamine cleavage fluorescence, 30 min. inhibition, % at 25 µM
USP30 block – inhibitors of human USP30 deubiquitinase; purified USP30, Ub-rhodamine cleavage fluorescence; inhibition, % at 25 µM; 47,000 compounds, 5.3% hits
USP17 inh – inhibitors of human USP17 deubiquitinase. inhibition, % at 50 µM. Ubiquitin carboxyl-terminal hydrolase 17-like protein 5 (Homo sapiens), A8MUK1. purified USP17, Ub-rhodamine cleavage fluorescence, 3 h. AID 1645855, 2021. 47,000 compounds, 6.5% hits
Each line names hits and unclear results; the compound was inactive in the other large screens. Hits are enriched below; roughly 13% of the tested compounds scored in any of these assays. Rule as the data show it: active = inhibition above about 30%; inactive = the rest.

COc1ccc(CCNC(=O)Cn2c(=O)c3sccc3n(Cc3ccccc3F)c2=O)cc1OC	USP30 block 51.9, USP17 inh 60.0
O=C(Nc1ccccc1F)NC1CCCc2ccccc21 (configuration not stated)	USP30 block 40
COc1ccc(-c2nc3n(n2)C(CC(=O)Nc2cccc4ccccc24)C(=O)N3)cc1 (configuration not stated)	USP8 inh 51, USP30 block 52
Cc1ccc2[nH]c3c(=O)n(CCC4=CCCCC4)cnc3c2c1	USP8 inh 31
Cc1ccc2[nH]c3c(=O)n(CCc4ccc(O)cc4)cnc3c2c1	USP28 inh 43, USP30 block 93, USP17 inh 57
COc1cccc(N2CCN(C(=O)CCC3=NS(=O)(=O)c4ccccc4N3)CC2)c1	none
Cc1cc(S(N)(=O)=O)cc(NC(=O)CCCSc2nc3ccccc3[nH]2)c1C	none
COc1ccccc1-n1ccn2cc(-c3ccc(C)c(C)c3)nc2c1=O	USP17 inh 31.2
COc1ccc(CNC(=O)c2cnc(NCc3ccc(OC)cc3)nc2C)cc1	none
O=C1c2ccccc2NC2(C(=O)Nc3ccc(Br)cc32)N1c1ccccc1 (configuration not stated)	USP8 inh 33, OTUD3 block 76, USP28 inh 86
COc1ccc(CC(=O)NCc2cc(-c3ccccc3)on2)cc1OC	none
Cc1cc(C2CCCN2C(=O)c2cc(-c3ccc(F)cc3)on2)no1 (configuration not stated)	none
Cc1cc(N2CCCCC2)nc2ccc(NC(=O)c3ccco3)cc12	USP8 inh 58
Cc1cc(C)nc(-n2nc(C)cc2NC(=O)c2ccc3c(c2)OCO3)n1	none
COC(=O)c1sc2cc([N+](=O)[O-])sc2c1NC(C)=O	none
O=S(=O)(Nc1cnc(N2CCCC2)nc1)c1ccccc1Cl	none
CCOC(=O)c1cc(OCC(=O)Nc2ccc(C)cc2)c2cc(Cl)ccc2n1	none
COc1ccc(NC(=O)CN2CC(C)Sc3ccccc32)cc1 (configuration not stated)	USP8 inh 43.7
CCN1CCc2c(sc(NC(=O)CSc3ccc(F)cc3)c2C(N)=O)C1	none
Cn1cc(-c2noc(C3CCN(S(=O)(=O)c4ccc(Cl)cc4)CC3)n2)ccc1=O	none
COc1ccc(Cn2nnc(C(=O)N3CCSCC3)c2-n2cccc2)cc1	USP17 inh 33.4
O=C(CSc1ccc2nnc(CCNS(=O)(=O)c3ccccc3)n2n1)Nc1ccc(Br)cc1	USP17 inh 32
O=C(c1cccnc1)c1c(N2CCOCC2)[nH]c(=O)c2ccccc12	USP17 inh 37 (no result: USP28 inh, USP30 block)
COc1ccc(CCNC(=O)CCCn2c(SCC(=O)NCc3ccco3)nc3ccccc3c2=O)cc1OC	OTUD3 block 37, USP30 block 41, USP17 inh 33
COc1ccc(S(=O)(=O)NCCc2nnc3ccc(SCC(=O)Nc4ccc(OC)cc4OC)nn23)cc1	none
Cc1nccc(C(=O)N2CCCC(c3ncc(Cc4cccc(F)c4)o3)C2)n1 (configuration not stated)	none
CCc1ccccc1N1CC(c2nnc(NC(=O)Cc3ccc(C)cc3)s2)CC1=O (configuration not stated)	USP17 inh 37
O=c1c(-c2nc(C3CC3)no2)cccn1Cc1noc(-c2ccccc2F)n1	none
Cc1cc(-c2cnc(N(C)C)nc2-c2ccc(CNC(=O)Cc3ccc(F)cc3)cc2)on1	USP17 inh 64
Cc1nn2c(C)c(C(=O)NCc3ccc4c(c3)OCO4)cnc2c1-c1ccccc1	none
COCCn1c(SCC(=O)c2ccc(F)cc2)nc2ccccc21	USP17 inh 36
Cc1ccccc1NC(=O)CSC1=NC2(CCCCC2)Nc2ccccc21	USP8 inh 37
Cc1ccccc1S(=O)(=O)N1CCC(n2cnc3c(C)cccc3c2=O)CC1	none
O=c1c2c(ccn1Cc1cc(F)ccc1F)ccn2Cc1cccnc1	USP28 inh 68.2
O=C(c1ccco1)N1CCC2(CC1)CC1(CO2)Nc2ccccc2-n2cccc21 (configuration not stated)	USP8 inh 67.5, USP17 inh 80.5
O=C1CC(O)C(C2=CC(=O)c3c(O)cccc3C2=O)O1 (configuration not stated)	OTUD3 block 71, USP28 inh 83, USP17 inh 71
COc1ccc(OC)c(CCNC(=O)C(C)c2c(C)n[nH]c2C)c1 (configuration not stated)	none
COC(=O)CSc1ncnc2c1sc1nc(CC(C)C)c3c(c12)CCC3	none
O=C(COc1ccc(N2CC(C(=O)NCc3ccc4c(c3)OCO4)CC2=O)cc1)Nc1ccc(F)cc1 (configuration not stated)	USP8 inh 52.6, USP30 block 56.6, USP17 inh 57.4
COCCCn1c(C(=O)NCCc2ccccc2)cc2c(=O)n3cccc(C)c3nc21	USP17 inh 71
Cc1ccoc1C(=O)N1C[C@H](OCC2CC2)[C@H]2OCCC[C@H]21	none
Cc1nc(NCCc2ccc(S(N)(=O)=O)cc2)c2oc3ccccc3c2n1	USP30 block 36
Clc1ccccc1CSc1nnc(C2CCCCC2)n1Cc1ccccc1	USP30 block 57, USP17 inh 37
CCn1cc2c(n1)c(=O)n(Cc1ccc(C)cc1)c(=O)n2CC(=O)Nc1ccc(F)cc1	USP17 inh 80.6
CCOc1ccc(CCNC(=O)CCC(=O)Nc2ccc3nc(N4CCN(C)CC4)cc(C)c3c2)cc1OCC	USP30 block 54
CCOc1c(C)cc(S(=O)(=O)Nc2ccc3c(c2)N(C(C)=O)CC3)cc1C	USP17 inh 68 (no result: USP28 inh, USP30 block)
CC(C)(C)c1ccc(C(=O)Nc2ccc(O)c(-c3nc4cnccc4o3)c2)cc1	USP8 inh 61.3
CN(C)CCOC(=O)CC1(Cc2ccccc2)C(=O)CC(C)(C)CC1=O	none
O=C(c1ccc2[nH]ccc2c1)N1CCC2(CC1)COCCN2CC1CC1	none
CCOC(=O)c1ccc(NC(=O)Cn2c(=O)n(-c3ccc(CC(=O)NCc4ccco4)cc3)c(=O)c3ccccc32)cc1	USP8 inh 58.3
COc1ccccc1CNC(=O)CCCCn1c(=O)c2ccccc2n(CC(=O)NCCC2=CCCCC2)c1=O	USP17 inh 42.6
CCOC(=O)C(C)Sc1nc(=O)n2cccc(C)c2n1 (configuration not stated)	USP30 block 30
CCOC(=O)N1CCC(NC(=O)C2CCCN(c3nc4ccccc4o3)C2)CC1 (configuration not stated)	none
Cn1c(=O)c2c(nc(CN3CCN(c4ccccc4F)CC3)n2Cc2ccccc2Cl)n(C)c1=O	USP30 block 31.4
CCOC(=O)N1CCN(C(=O)c2oc3c(c2C)C(=O)CC(C)(C)C3)CC1	none
COC(=O)CCSc1ncnc2c1sc1nc(N3CCOCC3)c3c(c12)CC(C)(C)OC3	none (no result: USP28 inh, USP30 block)
O=C(c1cccc(C(F)(F)F)c1)N1CC2CCCN2c2ccc(C(F)(F)F)cc21 (configuration not stated)	none
COCCNC(=O)Cn1c([C@@H]2CCCO2)cc2cccnc21	none
